This note sets out measurements from PubChem BioAssay AID1259312 (Keith Lab, Institute of Cancer Science, University of …, 2017).

Molecules are shown by their SMILES. In all, about 4,500 compounds went through this assay and about 200 (4.4%) were called active. What follows is part of a selection rich in actives, with near analogues and random picks from the rest. Values without a mark were called inactive.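 Rule for the calls: active = cell survival measured by absorbance rises more than 2.5-fold over infected cells without compound; inactive = the rest.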

The nature of this test: survival after telomere uncapping, modulators, primary screen, cell-based (AID 1259312).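 Note: virus expresses mutant telomerase RNA that uncaps telomeres and kills cells; compound added 2 days after infection so exposure lasts 3 days.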 The following applies: HCT116 + Ad-hTR-mut, MTT, 5 d; at 10 µM, stronger effect = higher value.
As for `CSc1nnnn1-c1ccccc1`, the fold change is -1.25. Then `CN1C(=O)C(=O)c2cc(Br)ccc21`, with -1.19.

For `CCN(CC)CC(=O)Nc1sc2c(c1C(N)=O)CCCC2`, the fold change was 1.

As to `O=c1ccn([C@H]2CCC(CO)O2)c(=O)[nH]1` (some centres undefined), the fold change was -1.46.

With `NC(=O)c1[nH]ncc1[N+](=O)[O-]`, the fold change is 1.08. On to `NCCCN1CCc2ccccc21`, for which the fold change was -1.28. With `CCOC(=O)c1c(NC(=O)C23CC4CC(CC(C4)C2)C3)sc2c1CCCCC2` the figure was -1.2; with `O=S(=O)(Nc1cc(Cl)c(Cl)cc1Cl)c1ccc(Cl)cc1`, 3.01 (active). Consider `Oc1ccc(Br)cc1C=Nc1cc(Cl)ccc1Cl`, for which the fold change result was “inactive”. Then `Clc1cccc(N=Cc2cc3ccccc3nc2Cl)c1Cl`, with 3.42 (active); and `O=C(NC1CCCCCCC1)c1ccc(COc2c(F)c(F)cc(F)c2F)o1`, with -1.24; and `O=C(N=Nc1c(O)[nH]c2ccccc12)c1cc(-c2ccco2)[nH]n1`, with “inactive”.

`COc1ccc(C=Nc2nonc2N)cc1`: the fold change was -2.59. As for `O=C(O)COc1ccc(Br)cc1/C=C1/NC(=O)NC1=O`, the fold change is 1.24. In the case of `O=S(=O)(c1cc(Cl)ccc1Cl)N1CCc2ccccc2C1`, the fold change is 1.42. Then `O=C1NC(=S)S/C1=C/c1ccc(-c2cccc(C(F)(F)F)c2)o1`, with 1.1; and `N#CC(C#N)C(c1ccsc1)c1c(-c2ccccc2)[nH][nH]c1=O` (centres undefined), with 3.37 (active). Take `O/N=C(\c1ccccc1)C(O)c1ccccc1` (centres undefined): the fold change is -1.85. As to `O=C1CCCC2=C1C(c1ccco1)C1=C(N2)c2ccccc2C1=O` (centres undefined), the fold change was -5.38. Then `NC(=O)c1no[n+]([O-])c1C(N)=O`, with -1.25; and `COc1cc(NS(=O)(=O)c2ccc(N)cc2)nc(OC)n1`, with 3.06 (active); and `NS(=O)(=O)c1ccc(N=Cc2cccs2)cc1`, with 5.47 (active).

For `COc1ccc(-c2nc(-c3cccnc3)no2)cc1`, the fold change was -1.74.

As for `N#Cc1c(C(F)(F)F)cc(-c2cccs2)[nH]c1=S`, the fold change was 4.58 (active).

As to `COc1ccc(S(=O)(=O)NC(C)C)cc1`, the fold change is -1.48.

Consider `O=[N+]([O-])c1ccc2c(c1)Cc1cc([N+](=O)[O-])ccc1-2`, for which the fold change was -1.19. Then `CN(C)c1ccc(N2CC(=O)SC2=NC#N)cc1`, with -2.16; and `N#CC1=C(N)n2c(s/c(=C\c3ccc(O)cc3)c2=O)=C(C#N)C1c1ccc(O)cc1` (centres undefined), with -3; and `C1=CN(c2ccccc2)C(C=NCc2ccccc2)=CS1`, with 3.25 (active). With `N#CC1=C(N)n2c(s/c(=C/c3ccc(Cl)cc3Cl)c2=O)=C(C#N)C1c1ccc(Cl)cc1Cl` (centres undefined) the figure was 1.33; with `CC(=O)Nc1sc2c(c1C(N)=O)CCCC2`, -1.98.

On to `ClC(Cl)(Cl)C(c1ccc(Br)cc1)c1ccc(Br)cc1`, for which the fold change is 3.49 (active).

Turning to `Fc1ccc(-c2csc(N3CCN(CCCN4c5ccccc5Sc5ccc(C(F)(F)F)cc54)CC3)n2)cc1`, the fold change is 1.16.

Take `Nc1ccc(S(=O)(=O)Nc2ccc(Cl)nn2)cc1`: the fold change was 2.5 (active). Then `Cn1c(Cc2ccccc2)n[nH]c1=S`, with -1.19. Then `O=S(=O)(Nc1ccc(Cl)cc1)c1ccc(NS(=O)(=O)c2ccc3c(c2)OCCO3)cc1`, with -1.18; and `COc1ccc(S(=O)(=O)NC2CCCCCC2)cc1`, with 3.33 (active). In the case of `COc1ccc2c(c1)-c1c(ssc1=S)C(C)(C)N2C(=O)CSc1ncn[nH]1`, the fold change was -3.53. As for `O=C1OC(C2OC(=O)c3ccccc32)c2ccccc21` (centres undefined), the fold change was -2.64. In the case of `CCc1cc(C=C(Cl)Cl)oc(=O)c1C`, the fold change is -1.84.

In the case of `COc1ccc(CC2=CN(C)CC3=C2OC(N)=C(C#N)C3c2ccc(OC)cc2)cc1` (centres undefined), the fold change was 1.19. Then `CN1C(=O)/C(=C2\SC(=S)N(CCS(=O)(=O)O)C2=O)c2ccccc21`, with 4.3 (active); and `O=C(NCCN1CCOCC1)C(=O)NCCN1CCOCC1`, with 1.02; and `N#CCN(CC#N)C(=O)c1ccco1`, with -1.86. For `O=C(COc1cccc2ccccc12)N1CCc2ccccc21`, the fold change was -1.51. With `O=[N+]([O-])c1ccc(NCCCn2cnc3ccccc32)nc1`, the fold change is 1.16.

`O=C(O)C1CCS(=O)(=O)C1` (centres undefined): the fold change was 2.36. For `Nc1nc(=S)n(-c2ccccc2)[nH]1`, the fold change was -2.51.

With `NNC(=O)c1cccc(C(=O)NN)n1`, the fold change is 2.7 (active). With `O=C(Nc1ccc(F)cc1)Nc1nncs1`, the fold change was -1.15. As to `CCCCCCCNC(=O)c1ccco1`, the fold change is 1.1. With `Clc1ccc(-c2nnc(SCc3nc(-c4ccccc4)no3)o2)cc1`, the fold change was -1.07. With `Clc1ccc(N=Cc2ccccc2Cl)nc1` the figure was 1.71. With `CCOc1ccc2c(c1)-c1c(ssc1=Nc1ccc(Cl)cc1C)C(C)(C)N2` the figure was -1.6; with `O=S(=O)(Nc1ccc(S(=O)(=O)Nc2ccc(F)cc2)cc1)c1ccccc1`, -1.01; with `O=C(c1ccc2[nH]c(=O)oc2c1)c1ccc2[nH]c(=O)oc2c1`, 1.41. Then `O=c1[nH]c2nonc2[nH]c1=O`, with “inactive”; and `N#Cc1c(-c2ccc(Cl)cc2Cl)csc1N`, with -1.22.

Regarding `N=C(N)SCc1ccc(Cl)cc1Cl`, the fold change is -1.36. Consider `CN1CCN(Cc2cc([N+](=O)[O-])c(O)c3ncccc23)CC1`, for which the fold change is 2.98 (active).

With `COC(=O)/C(C#N)=C\c1cccn1C`, the fold change was 4.23 (active). For `COc1ccc(OC)c(NS(=O)(=O)c2ccc(Cl)cc2)c1`, the fold change was 1.33. Consider `NCCCNc1ccc(Cl)cc1[N+](=O)[O-]`, for which the fold change is -1.5. With `Cc1cc2c(c(=O)o1)C(c1ccncc1)C(C#N)=C(N)O2` (centres undefined), the fold change was 3.96 (active). With `CC1CCCN(S(=O)(=O)c2ccc(Br)cc2)C1` (centres undefined) the figure was 1.44; with `O=C(O)/C=C/C(=O)NC1CCCCNC1=O` (centres undefined), -1.55.

Take `O=[N+]([O-])c1ccc(N2CCN(S(=O)(=O)c3ccc(Br)cc3)CC2)cc1`: the fold change was 1.35. In the case of `S=C(c1ccco1)N1CCOCC1`, the fold change is 1.24. For `NC(=O)NC(CCCN=C(N)N)C(=O)O` (centres undefined), the fold change is -1.65.

With `N#Cc1c(N)sc2c1CCCCC2`, the fold change was 3 (active). In the case of `O=S(=O)(Nc1cccnc1)c1cc(Cl)ccc1Cl`, the fold change is 1.16. Take `O=S(=O)(Nc1ccc2c(c1)OCO2)c1ccc(Cl)cc1`: the fold change was -1.43. Then `CCCc1ccn(CCSCC)c1-c1cccs1`, with -2.47.

As for `CSC(=Nc1ccc(C)c(C)c1)NC#N`, the fold change is 3.26 (active). Then `COc1ccc(-c2nnc(N)o2)cc1`, with 1.14; and `CCOC(=O)C1=C(C)NC2=C(C(=O)CC(C)(C)C2)C1c1ccc(C)s1` (centres undefined), with -1.32. With `Cc1ccc(-c2nn(CN3CCC(c4ccccc4)C3)c(=S)n2-c2ccccc2)cc1` (centres undefined) the figure was -1.2; with `c1ccc(-c2ccc(CSc3nc4ccccc4o3)cc2)cc1`, -1.02; with `CCc1sc(C(C2C(=O)CC(C)(C)CC2=O)C2C(=O)CC(C)(C)CC2=O)cc1Br`, -6.02. As for `Cc1cc(C)nc(/N=C(/N)Nc2ccc(C)c([N+](=O)[O-])c2)n1`, the fold change was -1.56. In the case of `O=[N+]([O-])c1ccc(SCCO)c2ncccc12`, the fold change is 1.52. Then `Cc1cc(C)c(CCl)c(C)c1/C=N/O`, with 1.02; and `CC1=C(C(=O)OCC2CCCO2)C(c2ccc(C)o2)C2=C(CCCC2=O)N1` (centres undefined), with 1.18; and `c1ccc(-c2nc(-c3ccccn3)nc(-c3ccccn3)n2)nc1`, with 3.31 (active). For the compound `CCOC(=O)c1ccc(C2C(C#N)=C(N)Oc3cc(C)oc(=O)c32)o1` (centres undefined), the fold change is -1.07.

Regarding `NC(=O)CCCc1c[nH]c2ccccc12`, the fold change was 1.03. With `Clc1nc2ccccc2cc1C=Nc1ccc(Br)cc1` the figure was 3.97 (active). Then `CS(=O)(=O)Nc1ccc(Cl)cc1Cl`, with -1.31. Then `NC(=O)c1c(NC(=O)CCC(=O)O)sc2c1CCCC2`, with -1.38; and `C#CCn1cc(/C=C2/SC(=NC)N(C)C2=O)c2ccccc21`, with -1.74; and `Cc1sc(NC(=O)Cn2nc(C(F)(F)F)cc2C)c(C(N)=O)c1C`, with -1.23. Turning to `O=C(NC1CCCC1)c1ccc(COc2cc(Cl)ccc2Cl)o1`, the fold change was -1.53. For the compound `CCCCc1ccc(C2C3=C(CC(C)(C)CC3=O)OC3=C2C(=O)CC(C)(C)C3)s1`, the fold change was -1.42. With `O=C(c1ccc(COc2ccc(I)cc2)o1)N1CCCC1` the figure was -1.09; with `CC1CC(C)CN(S(=O)(=O)c2ccc(Cl)cc2)C1` (centres undefined), 3.13 (active). With `Nc1cc(Cl)ccc1N1CCOCC1` the figure was 1.23; with `CCOC(=O)/C(C#N)=C\c1cccn1C`, -3.87; with `Brc1ccc(-c2csc(Nc3ccccc3)n2)cc1`, -1.95.

For the compound `O=C1c2ccccc2NC2(C(=O)Nc3ccccc32)N1CCOc1ccccc1` (centres undefined), the fold change is 1.15.

`Nc1nonc1C(=O)NCCNS(=O)(=O)c1ccccc1`: the fold change was 3.28 (active). Turning to `CCN(CC)CCNc1ccc(Cl)cc1[N+](=O)[O-]`, the fold change was 3.03 (active).

Consider `CC1Oc2ccc(S(=O)(=O)NCC3CCCO3)cc2NC1=O` (centres undefined), for which the fold change was -1.21.

Turning to `CCOC(=O)c1c(N)sc(C(=O)N2CCCCC2)c1C`, the fold change is -1.62. Then `NC(=O)c1c(NC(=O)C2COc3ccccc3O2)sc2c1CCCC2` (centres undefined), with -1.9; and `COC(=O)C1=C(C(=O)OC)SC2(S1)C(C(=O)OC)=C(C(=O)OC)SC1=C2c2cc(OC)ccc2NC1(C)C`, with 1.52.

Regarding `O=[N+]([O-])c1ccc(S(=O)(=O)n2cnc3ccccc32)cc1`, the fold change was 3.41 (active).

As for `CCOC(=O)C1=C(C)OC(N)=C(C#N)C1c1cccs1` (centres undefined), the fold change was 2.09.

In the case of `O=S(=O)(NCc1ccco1)c1ccc(Br)cc1`, the fold change was 2.26. With `O=C1C2C3c4ccccc4C(c4ccccc43)C2C(=O)N1c1ccc2ccccc2c1` (centres undefined) the figure was 3.16 (active).
